{"source": "the supplement of paper PMC9694430", "note": "Where a name gives a salt, the structure may show the parent alone.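 Note: purified Escherichia coli-expressed rice kinase domain construct.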", "data": [{"system": "LOC_OS02G45750-cb003", "test": "thermal shift delta Tm vs DMSO control; higher = stronger stabilization (binding)", "conditions": "12.5 µM; protein concentration 2 µM", "in_short": "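Thermal shift values come from differential scanning fluorimetry on purified rice kinase domains made in E. coli, with melting temperatures obtained from Boltzmann fits. Samples of 19.5 μl held 2 μM kinase, 100 mM potassium phosphate pH 7.5, 150 mM NaCl, 10% glycerol, 5 × SYPRO Orange and compound in DMSO, and were heated from 25°C to 95°C at 0.05°C/s. Each shift is a triplicate mean relative to the DMSO-only protein sample.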", "units": {"thermal shift delta Tm": "°C"}, "values": [{"smiles": "CCn1c(=O)c(-c2ccc(-c3cncs3)cc2Cl)cc2cnc(Nc3ccc(N4CCN(C)CC4)cc3)nc21", "thermal shift delta Tm": 1.17}, {"smiles": "CNC(=O)c1cccc(-c2ccc3c(N4CCOC[C@@H]4C)nc(N4CCOC[C@@H]4C)nc3n2)c1", "note": "[Vistusertib (AZD2014)]", "thermal shift delta Tm": 0.21}, {"smiles": "CC(C)S(=O)(=O)c1ccc2nccc(Nc3ccc4scnc4c3)c2c1", "thermal shift delta Tm": 1.88}, {"smiles": "Cn1cc(-c2ccc3ncc(Cc4ccc5ncccc5c4)n3n2)cn1", "thermal shift delta Tm": 0.5}, {"smiles": "N#Cc1ccc2ncnc(NCCc3ccccc3)c2c1", "note": "[Senexin A]", "thermal shift delta Tm": 1.15}, {"smiles": "O=C1NC(=O)/C(=C/c2ccc3nccc(-c4ccncc4)c3c2)S1", "thermal shift delta Tm": 1.29}, {"smiles": "Cn1cnc2c(F)c(Nc3ccc(Br)cc3F)c(C(=O)NOCCO)cc21", "thermal shift delta Tm": 0.6}, {"smiles": "Cc1cc(Nc2ncc(Cl)c(Nc3ccccc3S(=O)(=O)C(C)C)n2)c(OC(C)C)cc1C1CCNCC1", "note": "[Ceritinib (LDK378)]", "thermal shift delta Tm": 0.68}, {"smiles": "Cc1nc2ccc(-n3ncc(C(=O)c4cc5ccccc5[nH]4)c3N)cc2[nH]1", "thermal shift delta Tm": 2.94}, {"smiles": "C=C[C@@](C)(/C=C/c1ccc(O)cc1)CCC=C(C)C", "note": "[Bakuchiol]", "thermal shift delta Tm": -0.82}, {"smiles": "C=CC(=O)Nc1cccc(Nc2nc(Nc3ccc(N4CCN(C(C)=O)CC4)cc3OC)ncc2C(F)(F)F)c1", "note": "[Rociletinib (CO-1686, AVL-301)]", "thermal shift delta Tm": 1.53}, {"smiles": "CCCS(=O)(=O)Nc1ccc(F)c(C(=O)c2c[nH]c3ncc(-c4ccc(Cl)cc4)cc23)c1F", "note": "[Vemurafenib (PLX4032, RG7204)]", "thermal shift delta Tm": 9.27}, {"smiles": "COc1cc(OC)c(C=C2C(=O)Nc3ccccc32)c(OC)c1", "thermal shift delta Tm": -0.14}, {"smiles": "CCN(CC)CCCC(C)Nc1nc(C)cc(Nc2ccc3nc(C)cc(N)c3c2)n1", "note": "(centres undefined)", "thermal shift delta Tm": 1.05}, {"smiles": "CN1CC(O)C2=C/C(=N/NC(N)=O)C(=O)C=C21", "note": "(centres undefined) [Carbazochrome]", "thermal shift delta Tm": 0.38}, {"smiles": "Cc1cc(Nc2cc(N3CCN(C)CC3)nc(/C=C/c3ccccc3)n2)n[nH]1", "thermal shift delta Tm": 4.69}, {"smiles": "Cc1ccc(NC(=O)Nc2cc(C(F)(F)F)ccc2F)cc1Nc1ccc2c(c1)NC(=O)/C2=C\\c1ccc[nH]1", "thermal shift delta Tm": 0.48}, {"smiles": "CO[C@H]1C[C@@H]2CC[C@@H](C)[C@@](O)(O2)C(=O)C(=O)N2CCCC[C@H]2C(=O)O[C@H]([C@H](C)C[C@@H]2CC[C@@H](O)[C@H](OC)C2)CC(=O)[C@H](C)/C=C(\\C)[C@@H](O)[C@@H](OC)C(=O)[C@H](C)C[C@H](C)/C=C/C=C/C=C/1C", "note": "[Rapamycin (Sirolimus)]", "thermal shift delta Tm": 0.22}, {"smiles": "C[S+]([O-])c1ccc(-c2nc(-c3ccc(F)cc3)c(-c3ccncc3)[nH]2)cc1", "note": "(centres undefined)", "thermal shift delta Tm": 1.21}, {"smiles": "CO[C@H]1CC[C@H](N2C(=O)CNc3ncc(-c4ccc(C(C)(C)O)nc4)nc32)CC1", "thermal shift delta Tm": 0.31}, {"smiles": "O=C(Nc1ccccc1C(=O)NC1CCCCNC1=O)c1cc2ccccc2s1", "note": "(centres undefined)", "thermal shift delta Tm": 0.67}, {"smiles": "CCN1CCN(Cc2ccc(-c3cc4c(N[C@H](C)c5ccccc5)ncnc4[nH]3)cc2)CC1", "thermal shift delta Tm": 6.37}, {"smiles": "Cc1cnc(NC(=O)Nc2cc(Br)c(C)cc2OC[C@@H]2CNCCO2)cn1", "thermal shift delta Tm": 2.48}, {"smiles": "Cc1ccc(NC(=O)c2ccc(CN3CCN(C)CC3)cc2)cc1Nc1nccc(-c2cccnc2)n1", "note": "[Imatinib Mesylate (STI571)]", "thermal shift delta Tm": 0.55}, {"smiles": "NC(=O)c1ccc(N(C(N)=O)c2c(F)cccc2F)nc1-c1ccc(F)cc1F", "thermal shift delta Tm": -0.83}, {"smiles": "Cc1nc(-c2cn3c(n2)-c2ccc(-c4cnn(C(C)(C)C(N)=O)c4)cc2OCC3)n(C(C)C)n1", "note": "[Taselisib (GDC 0032)]", "thermal shift delta Tm": 1.34}, {"smiles": "COc1cc(N2CCC(N(C)C)CC2)ccc1Nc1ncc(Cl)c(Nc2ccccc2P(C)(C)=O)n1", "thermal shift delta Tm": 2.58}, {"smiles": "COc1cc2c(Nc3ccc(NC(=O)c4ccccc4)cc3)ncnc2cc1OCCCN1CCOCC1", "thermal shift delta Tm": 2.66}, {"smiles": "CNC(=O)c1cc(Oc2ccc(NC(=O)Nc3cc(C(C)(C)C)nn3-c3ccc4ncccc4c3)c(F)c2)ccn1", "note": "[Rebastinib (DCC-2036)]", "thermal shift delta Tm": 12.3}, {"smiles": "CC(C)(CO)n1cc(C(=O)c2cncc(NC(=O)Cc3ccc(Cl)cn3)c2)c2cnc(N)nc21", "thermal shift delta Tm": 1.08}, {"smiles": "CS(=O)(=O)N1CCN(Cc2cc3nc(-c4cccc5[nH]ncc45)nc(N4CCOCC4)c3s2)CC1", "note": "[Pictilisib (GDC-0941)]", "thermal shift delta Tm": 0.86}, {"smiles": "C[C@@H]1COC(Nc2ccc3ncnc(Nc4ccc(OCc5nccs5)c(Cl)c4)c3c2)=N1", "note": "[Varlitinib]", "thermal shift delta Tm": 1.53}, {"smiles": "COc1cc(Nc2ncc(F)c(Nc3ccc4c(n3)NC(=O)C(C)(C)O4)n2)cc(OC)c1OC", "thermal shift delta Tm": 6.19}, {"smiles": "CC(C)n1nc(-c2ccc3oc(N)nc3c2)c2c(N)ncnc21", "thermal shift delta Tm": 6.62}]}]}
